# Test results published in the supplement of paper PMC4166925.
# ± gives the standard deviation of the averaged measurements. In all, about 33,000 sequences were measured (“E-score (dimensionless, -0.5 to 0.5)”: median about -0.046, highest 2% from about 0.36 on). The sample holds the highest values, similar sequences and a random draw of the others, so the mix is not that of the screen.
# Tested on: T1, SpTbr T-box DNA-binding domain (GST fusion)
# T1 sequence: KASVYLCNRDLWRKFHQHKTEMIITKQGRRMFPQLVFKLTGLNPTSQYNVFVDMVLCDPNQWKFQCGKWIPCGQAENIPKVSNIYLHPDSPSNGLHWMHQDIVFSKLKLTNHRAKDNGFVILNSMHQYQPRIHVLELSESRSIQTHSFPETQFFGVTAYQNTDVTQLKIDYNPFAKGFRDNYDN
# Assay: PBM E-score of 8-mer (E-score (dimensionless, -0.5 to 0.5)); Tbr is Tbrain of the sea star Patiria miniata (Pm) or the sea urchin Strongylocentrotus purpuratus (Sp); higher = stronger binding preference
# Conditions: the construct has about 5 more residues each side
# Experimental: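 Universal protein-binding microarray (Agilent AMADID 016060, 60-bp probes with a 35-bp variable region) incubated with 200 nM GST-fused Strongylocentrotus purpuratus Tbr T-box DNA-binding domain (residues 362-554) in PBS pH 7.5. Scored for every ungapped 8-mer (given with its reverse complement) as E-score (range -0.5 to 0.5; >0.45 counts as bound) and Z-score of median probe intensity. Two replicate arrays (datasets 1 and 2).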
# 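Also: protein at 200 nM in PBS on universal double-stranded arrays.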
row,Sequence,PBM E-score of 8-mer
1,GGTTCACA,0.3973 ± 0.0018
2,GCAATCGC,0.212 ± 0.0066
3,TATGAACA,-0.0802 ± 0.022
4,CGCAACAC,0.306 ± 0.024
5,AGGGTGCG,0.402 ± 0.01
6,GCTTCAAA,0.0158 ± 0.019
7,AGCAAGAT,-0.0318 ± 0.027
8,AATATCAT,-0.161 ± 0.0081
9,CTCCACAG,-0.0194 ± 0.034
10,AGTAGGTA,-0.00286 ± 0.076
11,GCCTAAGA,-0.128 ± 0.039
12,GGTGTAAA,0.436 ± 0.012
13,CGTAGTGC,-0.0779 ± 0.017
14,GATACCCC,-0.273 ± 0.041
15,TCTCAAAA,-0.176 ± 0.025
16,AACACTCG,0.193 ± 0.0083
17,AGATCACA,0.342 ± 0.02
18,ACCGACAC,0.373 ± 0.0082
19,ATTAACAA,0.14 ± 0.023
20,GCGAGAGA,0.203 ± 0.061
21,GCTACTAC,0.013 ± 0.035
22,CGTGACAG,0.217 ± 0.019
23,TCTGCGAA,0.202 ± 0.04
24,GTGGAAAA,0.125 ± 0.036
25,CACCTAGA,0.294 ± 0.073

row,Sequence,PBM E-score of 8-mer
1,GTCGACAC,0.394 ± 0.018
2,TACCTCCA,-0.0368 ± 0.093
3,GTGCGAAA,0.4765 ± 0.0018
4,ATACCTCC,-0.0183 ± 0.066
5,ATAGCCCA,-0.13 ± 0.078
6,CCAACACA,0.299 ± 0.017
7,CTCGGGCC,-0.167 ± 0.0065
8,AAGTGACG,0.4 ± 0.0071
9,GTCGCCCA,0.198 ± 0.0069
10,CACACTTA,0.447 ± 0.0064
11,AGACCTCA,0.1 ± 0.022
12,AACCACGG,0.0188 ± 0.11
13,ATAGGGAG,-0.00632 ± 0.036
14,GGTCGCGA,0.335 ± 0.017
15,AACCTCGG,-0.108 ± 0.049
16,AAGGTGAC,0.381 ± 0.026
17,AGCTGTCC,0.00624 ± 0.016
18,ACAAGTGT,0.381 ± 0.019
19,GCGTGACA,0.345 ± 0.023
20,CTCAGCAC,0.171 ± 0.0069
21,TGTCAACA,0.4051 ± 0.0019
22,CAGGTGGC,0.323 ± 0.0069
23,GTGCGTGA,0.316 ± 0.057
24,AGGCGTTG,0.355 ± 0.0053
25,GGTGCAAC,0.176 ± 0.012

row,Sequence,PBM E-score of 8-mer
1,GCAGGTGA,0.414 ± 0.011
2,CGAGTAGC,0.0635 ± 0.0055
3,AAAAGTGT,0.39 ± 0.016
4,GCCACGAA,0.00399 ± 0.009
5,TCACTTCA,0.151 ± 0.018
6,CAACACCA,0.37255 ± 7.8e-05
7,ACTAAATA,-0.131 ± 0.019
8,TAACCTCA,-0.153 ± 0.018
9,CACAGGTA,0.141 ± 0.0043
10,ACGCAAGA,-0.0517 ± 0.024
11,AGGTGGAG,0.158 ± 0.025
12,ATTCGCGG,0.275 ± 0.026
13,ACCAGACT,-0.1941 ± 0.0019
14,ATCACATA,0.251 ± 0.055
15,TACGACCA,-0.249 ± 0.12
16,CCAAGAGG,0.12 ± 0.0026
17,ATCAACAT,-0.111 ± 0.028
18,ACCCCTCT,-0.063 ± 0.085
19,ATTGTCAG,0.0298 ± 0.045
20,GCCTGCAA,-0.0777 ± 0.016
21,AATTCGCA,0.321 ± 0.023
22,GCGCGTGA,0.344 ± 0.033
23,AACAACAT,0.187 ± 0.02
24,GCTGTCAA,0.318 ± 0.049
25,AATGTGTC,0.413 ± 0.012

row,Sequence,PBM E-score of 8-mer
1,ATTACTTA,-0.154 ± 0.05
2,CTGCCAAA,0.0249 ± 0.15
3,GAGTGCCA,0.20475 ± 0.00018
4,CTTACACC,0.392 ± 0.025
5,CGCGAAGA,0.371 ± 0.01
6,TGCTAACA,0.369 ± 0.022
7,AACTCACA,0.2436 ± 0.00066
8,CTAGGTTA,-0.16 ± 0.08
9,AGTTCGCG,0.296 ± 0.038
10,CTGTAAAC,0.132 ± 0.0059
11,GGCAAAAA,0.0671 ± 0.028
12,GACCTACC,-0.129 ± 0.006
13,TGAAACCA,-0.0205 ± 0.016
14,CCGACACA,0.36 ± 0.022
15,CAGAGATC,-0.204 ± 0.022
16,TGGGGTAA,-0.1604 ± 0.001
17,GTGTGCGA,0.361 ± 0.0042
18,CGTTCACA,0.418 ± 0.0069
19,AGTGCGAA,0.47263 ± 0.00019
20,ATTCACAA,0.299 ± 0.061
21,GGCGTGAC,0.388 ± 0.0071
22,CGGTGACG,0.233 ± 0.02
23,AGGTAGCG,0.143 ± 0.04
24,ATTCGCAG,0.33 ± 0.013
25,CGCGAACG,0.422 ± 0.013

row,Sequence,PBM E-score of 8-mer
1,ATAACCAC,-0.138 ± 0.015
2,GGTCACAA,0.2073 ± 0.00096
3,CTTAGCAA,0.0388 ± 0.079
4,ACGGGCGG,-0.083 ± 0.0064
5,CGCGACCG,0.29 ± 0.031
6,AACGCCTT,0.367 ± 0.041
7,CGTTAACC,0.113 ± 0.07
8,GCAAACCC,-0.0464 ± 0.01
9,ATTCTCAG,0.0379 ± 0.094
10,AGTTGACG,0.226 ± 0.0068
11,ATCGTCAA,0.158 ± 0.0046
12,GGGTGTTA,0.463 ± 0.0026
13,AAGAGAGA,-0.141 ± 0.03
14,ACGCACCT,0.366 ± 0.0075
15,ACTCGCGC,0.298 ± 0.038
16,ACGGTGCG,0.298 ± 0.024
17,ACACAGTA,0.116 ± 0.02
18,CCAGGTGC,0.3516 ± 0.00069
19,AAGTTAAA,0.0719 ± 0.053
20,AACCTGCC,-0.0535 ± 0.017
21,GTACTATA,-0.112 ± 0.079
22,CCGTGTGA,0.381 ± 0.017
23,GCGTGCTA,0.21 ± 0.019
24,GAGCCAGC,0.0706 ± 0.066
25,TCCACGGA,-0.0375 ± 0.11

row,Sequence,PBM E-score of 8-mer
1,CAGTGACG,0.0986 ± 0.12
2,GCTCTGTA,-0.199 ± 0.025
3,GATCGCAA,0.2797 ± 0.00053
4,AGTTGACA,0.4138 ± 0.001
5,CAGGTCTA,-0.191 ± 0.055
6,ACTAGGTC,-0.14 ± 0.024
7,AGGTGTCC,0.428 ± 0.0068
8,GTGTGAGA,0.4699 ± 0.0024
9,CTTGACCC,-0.308 ± 0.038
10,CGAGGGGA,-0.0885 ± 0.018
11,CACACTGA,0.235 ± 0.0071
12,ACGTGTTC,0.1884 ± 0.00041
13,CCCTTAGG,0.00499 ± 0.015
14,AGCAGGTC,-0.0223 ± 0.011
15,CTAGGTGA,0.356 ± 0.026
16,GGTGTCGA,0.453 ± 0.015
17,AAGCGTTG,0.192 ± 0.056
18,CACACTGC,0.175 ± 0.0027
19,AGTTCCAT,0.00979 ± 0.0044
20,CCCACCAA,-0.0327 ± 0.016
21,AGAGAAAT,-0.0136 ± 0.08
22,AAGTGTCA,0.46288 ± 2.8e-05
23,GAAAGTGA,0.293 ± 0.039
24,CCCTATCA,0.0101 ± 0.042
25,CATTCGCA,0.384 ± 0.0068

row,Sequence,PBM E-score of 8-mer
1,ATGTGTAA,0.342 ± 0.0099
2,GAGGTGGA,0.06436 ± 0.00017
3,GCGACACA,0.31 ± 0.0039
4,ACTTGTGA,0.412 ± 0.011
5,CAAAGGTC,-0.105 ± 0.028
6,ACACGTGC,0.3851 ± 0.0015
7,GCACATCC,0.137 ± 0.0032
8,ATCGTTGC,-0.00439 ± 0.021
9,CTCTCAGA,-0.187 ± 0.0034
10,CACAGACC,-0.0948 ± 0.053
11,GATCAATA,0.0446 ± 0.036
12,GGGGGTCA,0.0604 ± 0.0046
13,AACCCCTG,-0.108 ± 0.043
14,ACACCATA,0.231 ± 0.071
15,CAAGTGTA,0.249 ± 0.051
16,AGTGACAA,0.397 ± 0.014
17,GCAATACA,-0.0823 ± 0.031
18,ACCACACG,0.26 ± 0.039
19,GCCACCTA,0.285 ± 0.036
20,CCTCACGC,0.322 ± 0.036
21,AACTTCAG,-0.23 ± 0.022
22,TAAAGCTA,-0.171 ± 0.036
